# The full list was thinned out, with hits kept by preference.
# AMA1 RON2 block – disrupts binding of P. falciparum AMA1 to RON2 | 360,000 compounds, 0.2% hits | AlphaScreen AMA1-biotinylated RON2 peptide binding | Potency, µM (top dose mostly 58.2 µM), for inactives: top-dose activity change, negative = inhibition, actives largely listed as inhibitors; active = well fitted inhibition curve with a large enough effect; inconclusive = small, poorly fitted or top-dose-only effect; inactive = no such curve, though single readings can be large or run the other way;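 also: potency is read from the fitted curve at half-maximal effect; 0% = vehicle wells and -100% = peptide control; nearly all actives have a fitted effect of over 45% in size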
#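 AMA1 (3D7) with his tag at 25 nM final met compounds first, then biotinylated RON2 peptide at 25 nM; detection used donor plus acceptor beads, 10 µg/mL apiece, read by AlphaScreen after 30 min at room temperature.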
# Marburg entry inh – inhibitors of Marburg virus binding or cell entry. Marburg virus pseudotyped entry inhibition, cell reporter. Potency, µM (doses to about 37.8 µM), for inactives: top-dose activity change, negative = inhibition, actives largely listed as inhibitors. 300,000 compounds, 1.8% hits; calls by dose curve; tested in HEK293 cells; also: potency is read from the fitted curve at half-maximal effect; % is scaled to controls: 0 for no effect and ±100 for the full control effect
# CHX counter – counter-screen hit for Shiga toxin inhibitors, cycloheximide; cell reporter, cycloheximide protein synthesis inhibition counterscreen; max response, %; 300,000 compounds, 12% hits; AID 2314; in the data active = max response mostly above about 13%, no sharp cut-off; inactive = mostly below about 14%; also: read at 38.3 µM for the half of the compounds with a filed dose; 0% is about no effect
# LASV entry inh – Lassa virus entry inhibition; Lassa virus pseudotype entry inhibition, cell reporter; Potency, µM (series often up to 37.9 µM), for inactives: at the top dose activity change, negative = inhibition, hits mostly inhibitors; 300,000 compounds, 1.2% hits; AID 540256; calls by dose curve; tested in HEK293 cells; also: potency is read from the fitted curve at half-maximal effect; % is scaled to controls: 0 for no effect and ±100 for the full control effect; nearly all actives have a fitted effect of over 50% in size
# Shiga toxin inh – inhibitors of Shiga toxin in Vero cells | Vero cells, Shiga toxin protein synthesis inhibition reporter | inhibition, % at 38.7 µM | 290,000 compounds, 9.2% hits | AID 2315; in the data active = inhibition mostly above about 28%, no sharp cut-off; inactive = mostly below about 43%; also: 0% is about no effect
# The depositor's hits bear a star; ? = inconclusive; . = not tested or not shown; ! = not confirmed by another sample; [ ] = remark or other dose.
SMILES,AMA1 RON2 block,Marburg entry inh,CHX counter,LASV entry inh,Shiga toxin inh
COc1ccc(S(=O)(=O)Nc2ccc3c(c2)C(=O)N([C@H](C)CO)C[C@H](C)[C@@H](CN(C)S(C)(=O)=O)O3)cc1,-1.4%,.,.,.,.
CN1CCN(C(=O)C[C@@H]2C[C@H]3c4cc(NC(=O)c5cccnc5)ccc4O[C@H]3[C@H](CO)O2)CC1,-5.4%,.,.,.,.
CSc1ccccc1C(=O)C1CCCN(C(=O)c2csnn2)C1 (stereo unspecified),11.0%,?,30.7*,7.3%[46.1 µM],89.8*
CC(C)CNC(=O)COC(=O)c1cc(Cl)cc(Cl)c1N,1.7%,-4.1%,-3.0,-26.1%,7.2
COc1ccc(C2(c3ccc(OC)cc3)NC(=O)N(CC(=O)N(C)C3CCC(C)CC3)C2=O)cc1 (stereo unspecified),-6.0%[11.6 µM],?,.,-26.7%,.
COc1cc(C(C#N)N2N=C(c3ccccc3)CC2c2ccccc2)ccc1O (stereo unspecified),29.4%,2.3%,29.8*,10.2%,86.9*
Cc1ccc(N/C=C/C(=O)C(C)(C)C)c(O)c1,34.9%,-17.5%,62.4*,0.0%,67.7*
CCCCC(=O)Nc1ccc(F)c(Cl)c1,2.2%,18.2%,16.1*,15.9%,28.8
COc1cccc(C(=O)c2cc3cc(Cl)ccc3[nH]2)c1,5.8%,-5.9%,38.4*,-11.1%,41.9*
CN(C)C1CSSSC1,.,.,-2.6,.,-6.7
O=C(OCC(=O)N1CCN(c2ccccc2)CC1)c1nc(Cl)ccc1Cl,0.4%,4.4%,.,-5.6%,.
Nc1nnnn1/N=C/C=C/c1ccccc1,6.5%,3.1%,17.4*,27.2%,41.0
COc1ccc(C(=O)Nc2cc(OC)ccc2OC)cc1,6.8%,21.1%,15.0,2.9%,23.9
Cc1ccc2cc(CN(Cc3ccco3)S(=O)(=O)c3c(C)ccc4nsnc34)c(=O)[nH]c2c1,-8.6%,?,-1.9,?,29.7
Cc1ccccc1C(=O)Nn1cnc2ccccc2c1=O,8.0%,-0.2%[46.1 µM],32.7*,?,49.6*
O=C(CCN1CCN(CCO)CC1)Nc1ccc(C2CCCC2)cc1,0.3%,.,1.8,.,-4.4
N#Cc1ccc[n+](CC(=O)c2ccc(NC(=O)c3ccccc3)cc2)c1,2.9%,.,13.6,.,31.7*
O=C(CSc1nc2ccccc2c(=O)n1-c1ccccc1)N/N=C/C=C/c1ccccc1[N+](=O)[O-],58.0%,.,14.7,.,-0.4
Cc1cc(NC(=O)/C=C/c2ccccc2)no1,1.8%,-9.7%,41.0*,18.4%,63.2*
O=C(/C=C/c1ccc(O)c(O)c1)c1ccc(O[C@@H]2O[C@H](CO)[C@@H](O)[C@H](O)[C@H]2O)c(O)c1O,.,.,15.8,.,25.3
CCC(=Nc1ccccc1N)c1c(O)[nH]c(=O)[nH]c1=O,105.3%,-29.3%,51.8*,?,98.8*
COc1ccc2nc(N/C(N)=N/C(=S)Nc3ccccc3)nc(C)c2c1,33.0%,?,23.9*,-2.2%,69.0*
O=C(NNC(=S)NC(=O)c1cccc([N+](=O)[O-])c1)c1ccc(O)cc1,133.1%,15.1%,31.9*,19.7%,53.3*
Cc1ccc(S(=O)(=O)n2nc(-n3c(C)ccc3C)c3c(F)cccc32)c2ccccc12,-8.9%,11.2µM*,-2.2,-20.2%[46.1 µM],19.7
COc1ccc(Oc2ccc(N/C=C/C(=O)C(C)(C)C)cc2)cc1,-3.2%,.,25.2*,.,38.9*
SMILES,AMA1 RON2 block,Marburg entry inh,CHX counter,LASV entry inh,Shiga toxin inh
C(=N\N=C\c1ccccc1)/c1ccccc1,-0.6%,28.3%[46.1 µM],55.2*,.,132.3*
CCOC(=O)C1CCCN1C(=O)C1(NC(C)=O)CCCC1 (stereo unspecified),4.5%,?,.,14.1%,.
NC(=N\N=CCc1ccccc1)/C(N)=N/N=CCc1ccccc1,38.8%,?,.,7.5%[46.1 µM],.
Cc1cc(C(=O)OCC(=O)NCc2cccs2)c2ccccc2n1,?,-6.4%[46.1 µM],-3.1,6.3%,-13.4
Cc1nc2c(=O)n(C)c(=O)[nH]c2n1Cc1ccccc1,-11.5%,21.9%,36.5*,2.7%,19.8
CSCCC(NC(=O)COc1ccccc1)C(=O)NCC1COc2ccccc2O1 (stereo unspecified),-11.2%,-1.4%,-2.0,-12.1%,-12.4
Cc1[nH]c2ccc3ncccc3c2c1C,-7.6%,11.2%,14.6*,?,-25.4
COc1ccccc1C(=O)NCC(=O)OCc1nnc(-c2ccccc2)o1,12.9%,.,.,.,.
COc1ccc(-c2noc(CCCC(=O)N3CCOCC3)n2)cc1,-16.9%,-5.8%[46.1 µM],11.4,-6.5%[46.1 µM],13.0
C=CCN1CC[C@]23CCCCC2[C@H]1Cc1ccc(O)cc13 (stereo partly specified),.,7.94µM*!,.,-7.8%,.
CC(OC(=O)Nc1cccc(Cl)c1)C(=O)O (stereo unspecified),16.9%,12.2%[46.1 µM],-6.1,-6.1%,-5.5
CC(/C=N/NC(=O)c1ccncc1)=C\c1ccccc1,6.2%,-6.4%,22.9*,-1.2%,52.0*
CCOC(=O)C1(CC2CCCCO2)CCN(S(=O)(=O)c2ccsc2)CC1 (stereo unspecified),22.2%,.,13.0*,.,23.1
COc1ccc(C2NC(=O)NC(c3ccccc3)=C2c2nc3ccccc3s2)cc1 (stereo unspecified),-23.2%,?,10.3,?,-33.8
CC1=NN(C(C#N)c2ccccc2C)C(c2ccccc2)C1 (stereo unspecified),1.0%,.,-0.7,.,25.8
COc1cc(C2CC(c3cccnc3)=NN2c2ccc(F)cc2)cc(OC)c1OC (stereo unspecified),19.5%,.,-1.2,.,3.4
Cc1ccccc1-c1cc2nccc(-c3cc(Cl)ccc3O)n2n1,.,-6.7%[46.1 µM],.,-6.3%[46.1 µM],.
CN(C(=O)c1cccc(Nc2ccc(-c3ccc4c(c3)OCCO4)nn2)c1)C1CCCCC1,-16.8%,?,52.8*,14.1µM*,64.4*
CC(C)CC(=O)Nc1ccc(C(=O)Nc2cccc(O)c2)cc1,10.2%,?,32.3*,28.2%[46.1 µM],73.5*
Cc1nnc2sc(-c3cccc(F)c3)nn2c1=O,0.9%,?,-2.2,0.9%[46.1 µM],-5.9
O=c1cc(CSc2nnc(COc3ccccc3)o2)c2ccccc2[nH]1,-5.6%,?,5.9,23.1µM*,-6.5
COCCCN1C(=O)c2ccc(C(=O)Nc3ccccc3OC)cc2C1=O,11.8%,-16.3%,5.7,8.7%,-4.3
Cc1cccc(NC(=O)c2cccc(NC(=O)Cc3cccs3)c2)c1,-0.1%,?,27.1*,?,92.0*
COc1ccc(N2CC(C(=O)NC3CCCCC3)CC2=O)cc1 (stereo unspecified),-10.9%,2.9%[46.1 µM],-9.1,16.5%,2.0
CC(C)CNC(=O)Nc1ccc(F)c(Cl)c1,-4.9%,-11.9%[46.1 µM],26.1*,-22.3%,40.1
O=C(Oc1ccc(OC(=O)N2CCOCC2)cc1)c1ccccc1,1.9%,15.3%[46.1 µM],12.3*,17.6%,13.9
O=C1/C(=C/c2cccnc2)Oc2cc(OS(=O)(=O)c3ccccc3)ccc21,-18.7%,?,7.6,-13.5%,14.7
CCc1ccc(NC(=O)c2cc(C)nn2-c2ccccc2)cc1,-6.2%,-28.6%,12.9*,?,26.0
